# Screens deposited in PubChem by National Center for Advancing Translational Sciences (NCATS).
# A549 viability: counter-screen for Nrf2 inhibitors: cytotoxicity in A549 cells; A549 ARE-Fluc cells, CellTiter-Fluor viability, 18-24 h; Potency, µM (doses to about 46 µM), for inactives: at the top dose activity change, negative = cytotoxicity, most hits filed as inhibitors; 390,000 tested, 0.16% active; AID 504648; also: potency is read from the fitted curve at half-maximal effect; % is scaled to controls: 0 for no effect and ±100 for the full control effect
#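 Cytotoxicity counterscreen: CellTiter-Fluor fluorescence was measured in A549 ARE_Fluc cells after 18-24 h of compound exposure in a concentration series. The subsequent BugLite luminescent read reports ARE-luciferase activity.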
# Nrf2 inh: blocks Nrf2 signaling | A549 ARE-Fluc reporter, luciferase luminescence, 18-24 h | Potency, µM (titrated, usually from 46 µM), inactives show at the highest dose activity change, negative = inhibition, usual class: inhibitors | 360,000 tested, 2.1% active; also: potency is read from the fitted curve at half-maximal effect; % is scaled to controls: 0 for no effect and ±100 for the full control effect; nearly all actives have a fitted effect of over 60% in size
#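 Quantitative HTS in A549 cells stably bearing an antioxidant response element-firefly luciferase construct. Inhibition of Nrf2-driven transcription was scored by luminescence after 18-24 h of compound exposure at 37 °C.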
# BRCA1 expr act: increases BRCA1 expression. MCF7-BRCA1-FFLuc reporter, luminescence, 48 h; response scale: scaled: vehicle 0%, 10 µM genistein 100%. 380,000 tested, 1.1% active. Potency, µM (titrated, usually from 46.1 µM), inactives show top-dose activation, most hits filed as activators; also: potency is read from the fitted curve at half-maximal effect; nearly all actives have a fitted effect of over 80% in size
#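 MCF7-BRCA1-FFLuc, 2000 cells/well; 2 h attach, 37 °C/5% CO2; compound 48 h; luciferase substrate 15 min; luminescence end-point. Norm. to genistein 10 microM max activation and DMSO; concentration-response curves fitted.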
# IL-2 act: activates IL-2 in a cell-based reporter assay. 360,000 tested, 0.065% active. IL-2 activation reporter assay, cell-based qHTS; stimulated with anti-CD3/CD4/CD28 beads; in transgenic mouse T cells. activation, % (series mostly up to about 46 µM). AID 652025; in the data active = activation above about 50%; inconclusive = mostly about 30% to 49%; also: 0% is about no effect
#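 Unstimulated transgenic mouse T cells; 60-min compound exposure; bead-based TCR/CD4/CD28 stimulation; 18 h culture, 37 degrees C; dual fluorescence (EGFP, DsRed) plate cytometry.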
# p53 reactivation: re-activators of mutant p53; 320,000 tested, 0.063% active; Potency, µM (titrated, usually from 92.2 µM), inactives show at the highest dose activity change, positive = activation, usual class: activators; AID 504706; H1299 p53-A138V BP100-luciferase reporter, luminescence, 24 h; also: potency is read from the fitted curve at half-maximal effect; % of control where 0% means no effect; nearly all actives have a fitted effect of over 45% in size
#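 H1299 (p53-null), stable ts p53-A138V + BP100-Luc; 1000 cells/well, Opti-MEM/10% FBS; cpd 4 pt, 1:5; 24 h, 37 deg C, 5% CO2; detection reagent 10 min RT; luminescence.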
# Nrf2 activator: Nrf2 pathway activation. AREc32 ARE-luciferase reporter (MCF7-derived line), luminescence, 24 h. Potency, µM (doses to about 46.1 µM), for the others: top-dose activation, usual class: activators. 410,000 tested, 0.31% active. AID 624171; also: potency is read from the fitted curve at half-maximal effect; % of control where 0% means no effect; nearly all actives have a fitted effect of over 65% in size
#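 Reporter line AREc32 (ARE-Fluc), seeded overnight in OPTI-MEM with 5% FBS; compound pin-transferred, 24 hr at 37 deg C, 5% CO2; luminescent read-out.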
# The depositor's hits bear a star; ? = inconclusive; . = not tested or not shown; ! = repeats disagree; [ ] = remark or other dose. Only some compounds are listed: those with a hit (about 3.2% of all), similar ones and a draw of the others. Unless noted, calls follow the shape of the dose curve; as a rule, active = well fitted curve in the direction sought with a large enough effect; inconclusive = small, poorly fitted or top-dose-only effect, or another doubt; inactive = no such curve, though single readings can be large; an effect the other way counts as inactive or inconclusive.
SMILES,A549 viability,Nrf2 inh,BRCA1 expr act,IL-2 act,p53 reactivation,Nrf2 activator
Cn1c2ccccc2c(=O)c2ccc(C#CC3(N)CCCCC3)cc21,?,-9%,5.6µM*,0,.,5%
CCn1c2ccccc2c2cc(NC(=O)CSc3nnc(C4CC4)n3Cc3ccco3)ccc21,-12%,18µM*,-53%,0,?,4%
COc1ccccc1C1=NC(c2ccc(F)cc2)N=C1C (configuration not stated),9%,?,13µM*,-3,17%,3%
CCOC(=O)c1nnn(CC(=O)N2N=C(c3ccccc3)CC2c2ccccc2)c1C(=O)OCC (configuration not stated),6%,15%,3%,-2,6%,1%
COC(=O)[C@@]12C[C@@H](CC(=O)NCC34CC5CC(CC(C5)C3)C4)C(=O)N(Cc3ccco3)C1=CCC(C)(C)C2,.,.,.,0,.,.
CC(C)Cn1cc(NC(=O)NCc2ccc(Cl)cc2)c2ccccc2c1=O,-12%,-7%,-6%,.,.,1%
CCN(CC)c1ccc(C(=C2C=CC(=[N+](CC)CC)C=C2)c2ccc(N(CC)CC)cc2)cc1,7.3µM*,5.8µM*,-82%,-1,.,-3%
CCCN(c1ccccc1CC)S(=O)(=O)c1ccc2c(c1)CC(C)N2C(=O)C1CC1 (configuration not stated),-6%,21µM*,.,.,.,5%
COc1ccc(N(C(=O)c2cc3ccccc3oc2=O)C2C=CS(=O)(=O)C2)cc1 (configuration not stated),2%,10%,-25%,-1,13%,18µM*
C/C(=N\NC(=O)c1ccncc1)c1ccc(NC(=O)c2ccc(Cl)cc2)cc1,-1%,24%,75%,-1,?,0%
COCC(C)NC(=O)CCS(=O)(=O)c1nc(-c2ccc(OC)cc2)cc(C(F)(F)F)n1 (configuration not stated),-2%,-11%,-85%,-5,-43%,16µM*
Cc1cccc(N(C)C(=O)CCNS(=O)(=O)c2ccc3c(c2)CCN3C(=O)C2CC2)c1,10%,.,-7%,.,.,4%
O=C(NN=Cc1ccc2c(c1)OCO2)c1ccccc1,5%,?,?,0,.,0%
Cc1cc(C)c2sc(NC(=O)c3ccc([N+](=O)[O-])o3)nc2c1,-10%,11%,-1%,-2,?,7.9µM*
Cc1cc2nc(SCCOC(=O)Nc3ccccc3)nc(C)c2cc1C,-11%,21µM*,-13%,0,-6%,0%
Cc1ccccc1-c1csc2ncnc(Sc3nnnn3C)c12,1%,-10%,.,.,.,.
CCCn1c(-c2cccs2)nc2nc3ccccc3nc21,-4%,19%,-65%,-3,1%,4.5µM*
CC(C)(C)C(=O)Oc1ccc2cc(-c3ccc4ccccc4n3)c(=O)oc2c1,18%,3%,14µM*,5,?,9%
COc1cc(C(F)(F)F)ccc1C(=O)NCCc1ccco1,12%,?,6.3µM*,1,12%,3%
Cc1ccc(C)c(NC(=S)NNC(=O)c2csc3c2CCC(C)C3)c1 (configuration not stated),?,21µM*,-31%,-3,1%,-1%
c1ccc(-c2nc(N3CCN(c4ccccc4)CC3)nc(-n3ccnc3)n2)cc1,-24%,4.6µM*,-52%,-3,2%,0%
CC(C)Cc1nnc(NC(=O)CCC(=O)N2CCN(c3ccc(Cl)cc3)CC2)s1,-8%,18µM*,-25%,-3,-9%,-1%
Cc1nc2ccccc2nc(=O)c1NNc1ccccc1,-21%,?,5µM*!,-2,?,3%
COc1ccccc1NS(=O)(=O)c1cccc(NC(=O)Nc2ccc(Cl)cc2)c1,?,?,-51%,0,-6%,5%
CCc1ccc(C(=O)COC(=O)C(Cc2c[nH]c3ccccc23)NC(=O)c2ccc(CC)cc2)cc1 (configuration not stated),-7%,.,.,.,.,1%
SMILES,A549 viability,Nrf2 inh,BRCA1 expr act,IL-2 act,p53 reactivation,Nrf2 activator
CN(CC(=O)Nc1ccc(Cl)c(C(F)(F)F)c1)C(=O)c1ccc2c(c1)NC(=O)CS2,-16%,21µM*,0%,0,5%,0%
O=[N+]([O-])c1cccc(-c2cnc3ccccc3n2)c1,6%,?,22%,1,?,6.3µM*
COc1cccc(C(=O)n2nc(-c3ccco3)nc2NCc2cccs2)c1,1%,5%,.,.,.,3%
COc1ccccc1N1CCN(/N=C/c2ccc(Cl)c([N+](=O)[O-])c2)CC1,8%,1%,?,-1,.,3%
Cc1ccc(-c2csc(NC(=O)c3ccc(-c4ccccc4)cc3)n2)o1,-13%,2.9µM*,0%,-2,1%,5%
CCOC(=O)c1c(S(=O)(=O)N2CCCC(C(=O)Nc3ccc(C)cc3C)C2)c(C)n(CC)c1C (configuration not stated),6%,.,.,.,.,5%
O=C(c1cc(COc2cccc(C(F)(F)F)c2)on1)N1C[C@H]2CC[C@H]1C2,-3%,?,13µM*,-5,6%,4%
CC(=O)N1c2ccc(S(=O)(=O)N3CCC(C(=O)Nc4ccccn4)CC3)cc2CC1C (configuration not stated),-6%,18µM*,-31%,-3,-1%,-1%
NC(=O)c1ccc(NC(=O)c2ccc(CN3CCOCC3)cc2)cc1,2%,4%,12%,-1,0%,0%
CCCCCc1ccc(-c2ccc(/C=C/C(=O)O)cc2)nc1,-10%,?,-52%,-1,-7%,-2%
CN(C)c1ccc(/C=C/c2ccc3ncccc3c2)cc1,.,.,0%,.,.,.
Cc1ccc(-c2nc(CS(=O)(=O)CC(=O)N3CC(C)CC(C)C3)c(C)o2)cc1 (configuration not stated),-9%,21µM*,-3%,-3,-5%,0%
CN=c1scc(C)n1/N=C/c1ccc(O)c(O)c1O,-11%,17%,-34%,-1,0%,4%
COc1ccc(NC(=O)c2ccc(COc3ccccc3OC)o2)cc1OC,0%,-15%,7%,-1,-3%,7%
COc1cc2nc(CN3CCN(S(=O)(=O)c4ccc(Cl)cc4)CC3)[nH]c(=O)c2cc1OC,-9%,23µM*,-8%,-1,-4%,1%
COC(=O)c1ccc(COC(=O)c2ccc(N(C)C)cc2)cc1,-6%,10%,5µM*,-4,11%,0%
O=C(NN=C1CCCCCCC1)c1ccccn1,-4%,15%,33%,0,?,0%
